Bioassay records: PubChem, National Center for Advancing Translational Sciences (NCATS)
Chronic BCR inh: qHTS Assay to Find Inhibitors of Chronic Active B-Cell Receptor Signaling. Potency, µM (series often up to 46.1 µM), most hits filed as inhibitors. ABC-DLBCL IkBa-CBG/CBR reporter, luminescence ratio, 4 h. hit rate 0.05% among 340,000; active = well fitted inhibition curve with a large enough effect in the signal ratio, with a control signal flat, not every such curve was filed as active; inconclusive = small, poorly fitted or top-dose-only effect, or effect the other way, or a change in a side signal; the % refers to the signal ratio
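Compounds up to 46 uM were incubated four hours with TMD8 cells whose green CBG68 luciferase is fused to IkappaBalpha; red CBR luminescence normalised the signal, and concentration-effect curves were fitted to fusion, red and ratio data.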
D1 antagonist: Antagonist of Human D 1 Dopamine Receptor: qHTS. AID 504652, 2011. activity change, negative = inhibition, % at 10 µM. HEK293 TREx D1 cells, calcium flux, dopamine EC80; hits give low values. hit rate 3.2% among 360,000. D(1A) dopamine receptor (Homo sapiens), P21728; in the data active = activity change below about -30%
Target sequence (P21728 whole entry, looked up): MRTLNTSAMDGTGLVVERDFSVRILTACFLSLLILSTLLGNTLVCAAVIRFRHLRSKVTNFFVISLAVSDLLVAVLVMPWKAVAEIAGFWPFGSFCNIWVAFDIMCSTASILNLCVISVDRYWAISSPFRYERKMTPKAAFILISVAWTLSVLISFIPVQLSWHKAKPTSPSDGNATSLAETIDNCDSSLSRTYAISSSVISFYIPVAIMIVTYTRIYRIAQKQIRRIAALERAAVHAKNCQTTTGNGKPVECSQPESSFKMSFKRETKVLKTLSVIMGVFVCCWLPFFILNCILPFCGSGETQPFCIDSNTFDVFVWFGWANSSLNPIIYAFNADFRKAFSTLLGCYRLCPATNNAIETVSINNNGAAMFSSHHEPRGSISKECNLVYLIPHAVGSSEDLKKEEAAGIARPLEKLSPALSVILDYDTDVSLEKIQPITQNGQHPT
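HEK293 T-REx cells expressing inducible, force-coupled D1 receptor; no-wash Ca dye, 30–90 min RT. Cmpd → 180 s read at 1 Hz → EC80 DA → 180 s read.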
D1 ag: Allosteric Agonists of the Human D1 Dopamine Receptor: qHTS; D(1A) dopamine receptor (Homo sapiens), P21728; HEK293 T-REx D1 cells, calcium flux, agonist mode; activation, % at 2 µM; hit rate 1% among 360,000; AID 504660, 2011; in the data active = activation above about 30%
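Agonism was scored from calcium flux recorded over 180 s (1 read/s) after pintool compound addition, following a 10-cycle baseline. Cells were inducible force-coupled HEK293 TREx D1, plated overnight at 30 C and loaded with no-wash calcium dye.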
D3 ag: qHTS of D3 Dopamine Receptor Agonist: qHTS; D(3) dopamine receptor (Homo sapiens), P35462; max activation, %; D3R DiscoveRx beta-arrestin cells, luminescence, 90 min; hit rate 0.58% among 410,000; in the data active = max activation above about 30%
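Cells at 1500/well, incubated overnight, then treated with pinned compounds (dopamine as control) for 90 min at 37 degrees C. DiscoveRx reagent added for 30 - 60 minutes at room temperature; luminescence read.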
D1 PAM: Potentiators of Human D1 Dopamine Receptor: qHTS. D(1A) dopamine receptor (Homo sapiens), P21728. HEK293 TREx D1 cells, calcium flux, dopamine EC20 potentiation. hit rate 0.036% among 360,000. potentiation, % at 10 µM. AID 504651, 2011; in the data active = potentiation above about 30%
DRD3 antagonist: qHTS of D3 Dopamine Receptor Antagonist: qHTS; hit rate 2.5% among 360,000; D(3) dopamine receptor (Homo sapiens), P35462; D3R cells, DiscoveRx beta-arrestin luminescence, antagonist mode; hits give low values; max response, negative = inhibition, %; in the data active = max response below about -50%; inconclusive = no clear call, values can overlap the other calls
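Cells expressing the human receptor were seeded at 1500 cells/well, incubated overnight at 37 degrees C in 5% CO2, then exposed to library compounds with dopamine controls for 90 minutes at 37 degrees C before luminescent detection.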
Each line names hits and unclear results; the compound was inactive in the other large screens. Compounds with a hit are over-represented: about 6% of the library has one in this group of screens.

COc1ccc(-c2noc(=O)n2Cc2ccccc2F)cc1	Chronic BCR inh inconclusive, D1 antagonist -30
CCN(CC)C(=O)c1sc(NC(=O)c2ccc3c(c2)OCO3)c(C#N)c1C	Chronic BCR inh inconclusive
O=C(O)c1ccc2c(c1)C(=O)N([C@]1(C(=O)O)CC1c1ccccc1)C2=O (some centres not stated)	none (no result: D3 ag, DRD3 antagonist)
Cc1ccc(NC(=O)CN2C(=O)c3ccccc3Sc3ncccc32)c(C)c1	none (no result: Chronic BCR inh, DRD3 antagonist)
COc1cc(Br)c(CN2C(=O)NC3(CCCCCC3)C2=O)cc1OC	none
Cc1cccc2sc(N(CCCN(C)C)C(=O)c3sc4ccccc4c3Cl)nc12	Chronic BCR inh inconclusive
Cc1ccc(C)c(NC(=S)NC(NC(=O)Cc2cccc3ccccc23)C(Cl)(Cl)Cl)c1 (configuration not stated)	Chronic BCR inh inconclusive, DRD3 antagonist -50
COc1ccc(C2(C(=O)Nc3cc(C)on3)CCOCC2)cc1	D1 antagonist -60
O=c1c2cnn(-c3ccccc3)c2ncn1Cc1ccccn1	D1 antagonist -41
CCOC(=O)c1cc(-c2ccc(C)cc2)n(CCC(=O)NCCN(C)C)c1C	D1 ag 63
Oc1ccccc1C=Nc1cccc2ccccc12	none
COc1ccc(CC(=O)Nc2cccc(-c3ccc4nnc(C)n4n3)c2)cc1	Chronic BCR inh inconclusive
O=C(NCc1ccc(F)cc1F)[C@@H]1CCCN1C(=O)[C@@H]1CCCN1C(=O)c1ccccc1	none (no result: Chronic BCR inh, D1 antagonist, D1 ag, D1 PAM)
COc1cccc(OCC(O)CN2CCN(c3ccc(F)cc3)CC2)c1 (configuration not stated)	DRD3 antagonist inconclusive
COc1cc(OC)c(NC(=O)Cn2c(SCc3ccccc3F)nc3cccnc32)cc1Cl	none (no result: Chronic BCR inh, DRD3 antagonist)
N#Cc1nc(-c2ccc(COc3ccc(Cl)cc3)o2)oc1N1CCC(C(N)=O)CC1	none (no result: Chronic BCR inh, DRD3 antagonist)
CC(=O)c1ccc(N2CCN(C(=O)COc3ccc(F)cc3)CC2)c(F)c1	none
COc1ccc(Cl)cc1NC(=O)CCN1CCN(Cc2ccccc2)CC1	DRD3 antagonist inconclusive
OCC1(Cc2cccc(C(F)(F)F)c2)CCN(Cc2cc(F)cc(F)c2)CC1	none
Cc1cccc(C)c1NC(=O)NCCCN1CCN(c2ccccc2)CC1	D1 antagonist -36, D3 ag 38, DRD3 antagonist inconclusive
Cc1ccccc1C(=O)N1CCC[C@@H]1C(=O)N1CCC[C@H]1C(=O)NCc1ccncc1	none (no result: Chronic BCR inh, D1 antagonist, D1 ag, D1 PAM)
O=C(c1cccnc1)N1CCN(Cc2cccc(Br)c2)CC1	Chronic BCR inh inconclusive
O=[N+]([O-])c1ccccc1C=NN1CCCCCC1	none (no result: Chronic BCR inh, D1 antagonist, D1 ag, D1 PAM)
Cc1cc(=O)n2nc(N3CCCC(C(=O)Nc4ccc(C)c(C)c4)C3)sc2n1 (configuration not stated)	D1 antagonist -59
Cc1ccc(C2c3c(-c4cc(C)ccc4O)n[nH]c3C(=O)N2Cc2ccco2)cc1 (configuration not stated)	none (no result: Chronic BCR inh, DRD3 antagonist)
Cc1cccc(OCCn2nnc3sc4c(c3c2=O)CCCC4)c1	none (no result: Chronic BCR inh, DRD3 antagonist)
COC(=O)c1ccc(CSc2nnc(SCc3ccc(C(=O)OC)o3)s2)o1	Chronic BCR inh inconclusive
O=C(COC(=O)c1cc(S(=O)(=O)NCc2ccccc2)ccc1O)c1cc2ccccc2o1	Chronic BCR inh inconclusive, D1 antagonist -62
COc1ccc(CN2CCN(C(=O)c3cccnc3)CC2)cc1Br	D1 antagonist -34, DRD3 antagonist inconclusive
COCCN1CCN(Cc2nc(C3(c4ccc(C)cc4)CCCC3)no2)CC1	DRD3 antagonist -54
Cc1ccc(S(=O)(=O)N2CCOCC2)cc1C(=O)NC(=S)N1CC(C)OC(C)C1 (configuration not stated)	D1 antagonist -35
Oc1ccc(C[C@H]2CNC(=S)N2CC2CCCN2C[C@H](Cc2ccccc2)N2C[C@H](Cc3ccc(O)cc3)N(CC3CCCCCC3)C2=S)cc1 (some centres not stated)	none (no result: Chronic BCR inh, D1 antagonist, D1 ag, D1 PAM)
O=C(CCCc1ccccc1)Nc1ccnn1C1CCN(Cc2ccccc2F)CC1	none
CCOC(=O)c1cnn(-c2ccccc2)c1-n1cccc1C(=O)C(=O)Nc1ccccc1	Chronic BCR inh inconclusive
CC(=O)Nc1nc(C2COc3ccccc3O2)cs1 (configuration not stated)	Chronic BCR inh inconclusive
CCO[C@H]1OC(C(=O)NCc2ccccc2)=C[C@@H](C2CC2)[C@@H]1CCCO	D1 antagonist -44
COc1cc2c(c(OCC(=O)NC(C)C)c1)C(=O)O[C@@H](C)CCCC(=O)CCCCC2	D1 antagonist -33
O=[N+]([O-])c1ccc(O)c(/C=N\N=C2c3ccccc3-c3ccccc32)c1	Chronic BCR inh inconclusive, DRD3 antagonist -78
C=CCn1c(C)cc(C(=O)CSc2nc3ccccc3[nH]2)c1C	Chronic BCR inh inconclusive
COc1ccc(-c2cc(C(F)(F)F)nc(SCC(=O)N3CCC(C)CC3)n2)cc1	none (no result: Chronic BCR inh, DRD3 antagonist)
Cc1ccc(C(=O)Nc2cccc(OCc3cc(=O)n4c5c(sc4n3)CCCC5)c2)cc1	none (no result: Chronic BCR inh, DRD3 antagonist)
CC(NCc1ccc2c(c1)OCO2)C(=O)N1CCc2ccccc21 (configuration not stated)	DRD3 antagonist -107
Cc1cc(C)n(/N=C/c2cc([N+](=O)[O-])ccc2O)c(=O)c1	DRD3 antagonist -67
CCOC(=O)Cc1csc(NC(=O)c2cc3c(s2)CCCC3)n1	Chronic BCR inh inconclusive
O=C1CC(=C2c3ccccc3-c3ccccc32)C(=O)N1CCCCN1CCN(c2ccccc2)CC1	DRD3 antagonist -55
Cc1ccc(SCCNS(=O)(=O)c2ccc3c(c2)OCCO3)cc1	D1 antagonist -33
Cc1ccc(S(=O)(=O)N(CC(=O)NCc2cccs2)c2ccccc2)cc1	Chronic BCR inh inconclusive, DRD3 antagonist -66.1
CCOc1cc(CNCc2ccccc2)ccc1OCC(=O)NC1CCCCC1	D1 ag 34
CCOC(=O)N(C)C[C@@H]1OCc2cnnn2CCCC(=O)N([C@H](C)CO)C[C@@H]1C	none (no result: Chronic BCR inh, D1 antagonist, D1 ag, D1 PAM)
c1ccc(Cn2nnc3c(NCCN4CCOCC4)ncnc32)cc1	D1 antagonist -30.8
CN(CC(=O)Nc1ccc(N2CCOCC2)cc1)C(=O)c1cccc(Cl)c1Cl	D1 antagonist -36
CCCN(Cc1ccccc1)C(=S)Nc1cccc(C(F)(F)F)c1	D1 antagonist -32
Cc1ccccc1OCC(O)CN1CCN(CC(O)COc2ccccc2C)C(C)C1 (configuration not stated)	Chronic BCR inh inconclusive, D1 antagonist -40
